Most compounds without a hit are left out; they make up all but 10% or so of the library.
JMJD2A Tudor: qHTS Assay for Inhibitors of JMJD2A-Tudor Domain | Lysine-specific demethylase 4A (Homo sapiens), O75164 | AlphaScreen JMJD2A-Tudor / H3K4me3 peptide binding | Potency, µM (doses to about 114 µM), most hits filed as inhibitors | 4.4% of 390,000 active; also: nearly all actives have a fitted effect of over 50% in size
HP1b chromo inh: HTS for Inhibitors of HP1-beta Chromodomain Interactions with Methylated Histone Tails; Chromobox protein homolog 1 (Homo sapiens), P83916; AlphaScreen HP1-beta / biotin-H3K9me3 peptide binding; Potency, µM (highest dose often 114 µM), actives largely listed as inhibitors; 0.56% of 390,000 active; AID 540317, 2011; also: nearly all actives have a fitted effect of over 70% in size
Target sequence (P83916 whole entry, looked up): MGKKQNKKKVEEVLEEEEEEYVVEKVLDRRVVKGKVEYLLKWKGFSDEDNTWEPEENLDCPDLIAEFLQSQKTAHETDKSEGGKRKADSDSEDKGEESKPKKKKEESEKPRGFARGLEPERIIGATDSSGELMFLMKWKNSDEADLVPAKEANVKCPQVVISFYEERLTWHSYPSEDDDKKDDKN
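HP1-beta protein (50 nM final) preincubated 30 min at room temperature with biotinylated H3(1-18)K9me3 peptide (50 nM) in PBS pH 7.4, 0.01% Tween-20, then compound added for 30 min. AlphaScreen streptavidin donor/nickel chelate acceptor beads (10 ug/mL final), 30 min dark, luminescence read.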
G9a inh: qHTS Assay for Inhibitors of Histone Lysine Methyltransferase G9a; G9a H3K9 monomethylation, AlphaScreen, 2 h; Potency, µM (highest dose often 102 µM), usual class: inhibitors; 8.8% of 350,000 active; AID 504332, 2011; also: nearly all actives have a fitted effect of over 75% in size
Target sequence (Q96KQ7 913-1193 limits assumed): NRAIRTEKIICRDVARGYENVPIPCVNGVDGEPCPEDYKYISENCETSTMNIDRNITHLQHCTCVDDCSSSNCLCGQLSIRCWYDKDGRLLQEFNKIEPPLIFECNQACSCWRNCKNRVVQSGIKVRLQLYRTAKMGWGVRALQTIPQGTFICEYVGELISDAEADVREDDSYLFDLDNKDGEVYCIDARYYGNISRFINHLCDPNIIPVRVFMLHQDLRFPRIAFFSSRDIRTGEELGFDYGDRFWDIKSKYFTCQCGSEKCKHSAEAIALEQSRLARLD
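AlphaScreen detection with an anti-monomethyl H3K9 antibody quantified product after a 2 h room-temperature reaction containing 500 nM biotinylated H3K9 peptide, 20 µM SAM and 20 nM enzyme, which had been preincubated 15 min with compound.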
BAZ2B block: qHTS Assay for Inhibitors of BAZ2B. Potency, µM (doses to about 114 µM), usual class: inhibitors. AID 504333, 2011. AlphaScreen BAZ2B-H3K14Ac peptide displacement. 4.4% of 360,000 active; also: nearly all actives have a fitted effect of over 60% in size
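BAZ2B 50 nM plus b-H3(5-23)K14Ac 50 nM, PBS pH 7.4/0.01% Tween-20, 30 min RT; compound added (max 110 uM), 30 min RT; streptavidin donor/Ni-chelate acceptor beads 10 ug/mL final, 20 min dark; AlphaScreen read.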
GLS inhibitor: qHTS for Inhibitors of Glutaminase (GLS) | AID 624170, 2012 | 0.21% of 410,000 active | Potency, µM (highest dose often 45.5 µM), usual class: inhibitors | GLS enzymatic activity, qHTS titration
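Assay buffer: 45 mM KH2PO4 pH 8.2, 0.02% Tween-20. hKGA acts on L-glutamine (1 mM solution added); product glutamate is reported by an oxidase/peroxidase Amplex Red coupling, with fluorescence taken at baseline and 30 min.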
Each line names hits and unclear results; the compound was inactive in the other large screens; ! = not active in a repeat. Calls follow the shape of the dose curve; as a rule, active = well fitted curve in the direction sought with a large enough effect; inconclusive = small, poorly fitted or top-dose-only effect, or another doubt; inactive = no such curve, though single readings can be large; an effect the other way counts as inactive or inconclusive.

CCCCCCCCc1nc(=S)[nH][nH]1	JMJD2A Tudor inconclusive, HP1b chromo inh inconclusive, G9a inh 0.891µM
COC(=O)C(NNc1ccccc1)(NC(=O)c1ccccc1F)C(F)(F)F (stereo unspecified)	BAZ2B block inconclusive
Cc1ccc(-c2nc(S(=O)(=O)c3ccc(C)cc3)c(N(C)C)o2)cc1	JMJD2A Tudor inconclusive, G9a inh 10µM, BAZ2B block inconclusive
CCOC(=O)C1CCCN(Cc2ccc(OC)c(OCc3ccccc3)c2)C1 (stereo unspecified)	JMJD2A Tudor 28µM, HP1b chromo inh inconclusive, G9a inh 45µM
COc1cc(/C=N/NC(=O)c2nnn(-c3nonc3N)c2C(C)C)ccc1O	none
O=C(CN1CCN(Cc2ccccc2)CC1)Nc1ccc2c(c1)CCC2	G9a inh inconclusive
CC1=C(C(=O)Nc2ccccc2)C(c2ccncc2)C(C#N)=C(SCC(=O)NC2CC2)N1 (stereo unspecified)	G9a inh 28.2µM
O=C(NCc1cccc(Br)c1)c1cnn(-c2ccc(F)cc2)c1-n1cccc1	none
CC(=O)c1ccc(C(=O)N(CCCN(C)C)c2nc3c(C)c(C)ccc3s2)cc1	JMJD2A Tudor inconclusive, HP1b chromo inh inconclusive, BAZ2B block inconclusive
O=C(CC(=O)c1cc(Cl)ccc1O)c1ccccc1	none
O=C(Cc1ccccc1F)Nc1cc(Cl)ccc1N1CCCC1	G9a inh 45µM
COc1ccc(S(=O)(=O)N(CC(=O)NCCc2ccccc2)c2ccc(Cl)cc2)cc1	G9a inh 16µM
CC(C)(C)c1cc[n+](/C(C(=S)Nc2ccccc2F)=C(/[O-])c2ccc3c(c2)OCCO3)cc1	JMJD2A Tudor inconclusive, G9a inh inconclusive, BAZ2B block 35µM
CCNC(=O)C1(C)CCCN(Cc2noc(-c3c(C)noc3C)n2)C1 (stereo unspecified)	none (no result: JMJD2A Tudor, HP1b chromo inh, G9a inh, BAZ2B block)
CCOC(=O)C1=C(O)C(=O)C(C(=O)OCC)C1 (stereo unspecified)	JMJD2A Tudor 10µM, HP1b chromo inh inconclusive (no result: G9a inh, BAZ2B block)
O=C(C[n+]1cccc(CNC(=O)c2ccc(OC(F)F)cc2)c1)Nc1ccc(F)cc1	none
COc1ccccc1NC(=O)CN1CCC(n2nnc3cc(F)ccc32)CC1	none
Cc1ccc(-c2c3c(=O)n(C)c(=O)n(C)c3cn2Cc2ccccc2)cc1	JMJD2A Tudor inconclusive, G9a inh 11.2µM, BAZ2B block inconclusive
CC1=C(C(=O)Nc2ccccc2)C2(CCCCC2)C(C#N)=C(SCC(N)=O)N1	JMJD2A Tudor 14µM, BAZ2B block inconclusive, GLS inhibitor inconclusive
CN(C)C(=O)c1ccc(-c2cc(NCc3cccnc3)ncn2)cc1	none (no result: JMJD2A Tudor, HP1b chromo inh, BAZ2B block, GLS inhibitor)
Cc1cc(N2C(=O)C(O)=C(C(=O)c3cc4ccccc4o3)C2c2ccc(OC(C)C)cc2)no1 (stereo unspecified)	G9a inh 35µM
S=c1[nH]nc(CSCCOc2ccccc2)o1	none (no result: G9a inh)
Cc1ccc(NC(=O)CSc2ncc3c(n2)-c2ccccc2N(C)S3(=O)=O)c(Cl)c1	none
COc1cccc(/C=N/NC(=O)c2c(-c3ccccc3)noc2C)c1O	JMJD2A Tudor inconclusive, BAZ2B block 44.7µM
OC(COc1ccc(F)cc1)CN1CCN(CC(O)COc2ccc(F)cc2)CC1 (stereo unspecified)	none
COc1ccc(C(=O)Nc2nnc(S(=O)(=O)N3CCCCCC3)s2)cc1OC	HP1b chromo inh inconclusive, G9a inh inconclusive
O=C(c1ncn[nH]1)N1CCN(c2nc(-c3ccccc3)cs2)CC1	G9a inh inconclusive
Cc1ccc(CC(=O)NCc2ccc(Cl)cc2)cc1	JMJD2A Tudor inconclusive, HP1b chromo inh inconclusive, BAZ2B block inconclusive
CCOC(=O)C1CCCN(C(=O)c2ccc3c(c2)C(C)(C)CCC3(C)C)CC1 (stereo unspecified)	none (no result: JMJD2A Tudor, HP1b chromo inh, G9a inh, BAZ2B block)
COc1cc(Cl)c(C)cc1NC(=O)CSc1cc(-c2ccccc2)nc(C)n1	none
CCOCCCNC(=O)C(Cc1ccccc1)NS(=O)(=O)c1ccc2c(c1)c(=O)n(C)c(=O)n2C (stereo unspecified)	none
O=C1C(=O)N(CCN2CCOCC2)C(c2cccc(Cl)c2)/C1=C(\O)c1ccc2c(c1)OCCO2 (stereo unspecified)	G9a inh 35µM, BAZ2B block inconclusive
CCC1=NN(C(=O)c2ccc(Br)cc2)C(O)(c2ccccc2)C1 (stereo unspecified)	BAZ2B block 50µM
COc1cccc(C(Nc2ccccn2)c2c(NC(=O)c3ccco3)sc(C)c2C)c1 (stereo unspecified)	JMJD2A Tudor inconclusive, BAZ2B block inconclusive
C#CCOCCOCCOCCNc1nc(N2CCN(C(=O)Cn3cc(CCCN=C(N)N)nn3)CC2)nc(N2CCN(C(=O)[C@H](C(C)C)n3cc(CCO)nn3)CC2)n1	G9a inh 50µM
COc1ccccc1CNCCCCCCNCCCCCCCCNCCCCCCNCc1ccccc1OC	G9a inh 10µM! (no result: JMJD2A Tudor, HP1b chromo inh, BAZ2B block, GLS inhibitor)
O=C(CCN1C(=O)/C(=C/c2ccccc2F)SC1=S)Nc1ccccn1	BAZ2B block inconclusive
CC1=C(C(=O)N(C(C)C)C(C)C)CC(CC(=O)NC2CCCC2)C(=O)N1Cc1ccc(C(C)(C)C)cc1 (stereo unspecified)	none (no result: JMJD2A Tudor, HP1b chromo inh, G9a inh, BAZ2B block)
CCc1nnc(NC(=O)CN2CCN(CC)CC2)s1	G9a inh 79µM
CCOc1ccc(-c2c(C(=O)N/N=C/C3CC=CCC3)nnn2-c2nonc2N)cc1 (stereo unspecified)	BAZ2B block 79µM
N#CC1=C(N)NC(SCc2ccc(Br)cc2)=C(C#N)C12CCCCC2	JMJD2A Tudor inconclusive, G9a inh inconclusive, BAZ2B block inconclusive
Cc1ccc(S(=O)(=O)N2CCC(n3nnc4cc(C)ccc43)CC2)cc1	none
COc1ccc(NC(=O)C2=CC(c3ccc(C)cc3)=NS(=O)(=O)N2C)cc1	JMJD2A Tudor inconclusive, BAZ2B block inconclusive (no result: G9a inh)
CCCCOc1ccc(C(=O)N(Cc2ccc(N(C)C)cc2)Cc2ccco2)cc1	JMJD2A Tudor 20µM, HP1b chromo inh inconclusive, G9a inh 11.2µM, BAZ2B block 10µM
Cc1ccc2nc(COc3ccccc3NC(=O)c3ccc(F)cc3)cc(=O)n2c1	none
COCCCNC(=O)c1ccc(Cn2c(=O)c3cccn3c3cccnc32)cc1	none
S=c1[nH]nc(-c2cc(-c3ccccc3)n[nH]2)n1/N=C/C(Br)=C/c1ccccc1	JMJD2A Tudor 56µM, G9a inh 22µM, BAZ2B block 10µM
COC(=O)c1ccc(N2Cc3ccccc3/C2=N\C(=O)Nc2ccccc2)cc1	none
Nc1nnnn1/N=C/c1ccccc1OCc1ccc(Cl)cc1	none
CN1CCc2c(sc(NC(=O)c3ccc([N+](=O)[O-])o3)c2C(N)=O)C1	JMJD2A Tudor inconclusive, G9a inh 35µM, BAZ2B block 35µM
COc1cccc(CN2CCc3ccc(NC(=O)CCc4ccc(C)cc4)cc3C2)c1O	G9a inh 40µM, BAZ2B block inconclusive
COc1ccc(Nc2c3ccccc3nc3ccccc23)cc1	JMJD2A Tudor inconclusive, G9a inh 39.8µM, BAZ2B block inconclusive
O=C1CN(Cc2ccccc2)C(=NCc2ccco2)S1	JMJD2A Tudor 79µM, BAZ2B block inconclusive
CCCc1nc2ccc(C)cn2c1Cc1ccc(C)cc1	none (no result: JMJD2A Tudor, HP1b chromo inh, G9a inh, BAZ2B block)
COc1cccc(-c2nc(NCc3ccccc3)c3ccccc3n2)c1O	none
